SMN2 splice enh: qHTS Assay for Enhancers of SMN2 Splice Variant Expression | HEK293 SMN2-luciferase splicing reporter, luminescence, 30-36 h | Potency, µM (doses to about 46.1 µM), for the others: at the top dose activity change, positive = activation, hits mostly activators | 210,000 compounds, 2.8% hits | AID 1458, 2008; note: % of control where 0% means no effect; nearly all actives have a fitted effect of over 55% in size
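qHTS luciferase splicing reporter: luminescence rises when SMN2 exon 7 is included in transfected HEK293 cells. Compound exposure lasted 30-36 h at 37C, with 4.5 mM final sodium butyrate as control, followed by a ONE-Glo read.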
Rab9 prom act: qHTS Assay for Rab9 Promoter Activators | Huh7 Rab9 promoter-luciferase reporter, luminescence, 24 h | Potency, µM (series often up to 9.22 µM), for the others: at the top dose activation, negative = inhibition, hits mostly activators | 320,000 compounds, 2.8% hits; note: % of control where 0% means no effect; nearly all actives have a fitted effect of over 60% in size
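Cell-based reporter: Huh7 stable for Rab9 promoter-driven luciferase, plated in reduced-serum medium with 10% FBS at 1500 cells/well, compound-treated 24 h at 37 °C, luminescence read after 10 min reagent.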
FLuc modulator: qHTS profiling assay for firefly luciferase inhibitor/activator using purifed enzyme and Km concentrations of substrates (counterscreen for miR-21 project); Luciferin 4-monooxygenase (Photinus pyralis), P08659; Potency, µM (titrated, usually from 57.5 µM), for the others: at the top dose activity change, negative = inhibition, most hits filed as inhibitors; 360,000 compounds, 6.9% hits; purified FLuc, Km substrates, luminescence inhibition;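 note: plate controls were vehicle for no effect and reference inhibitor for full effect; nearly all actives have a fitted effect of over 55% in size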
Target sequence (P08659 whole entry, looked up): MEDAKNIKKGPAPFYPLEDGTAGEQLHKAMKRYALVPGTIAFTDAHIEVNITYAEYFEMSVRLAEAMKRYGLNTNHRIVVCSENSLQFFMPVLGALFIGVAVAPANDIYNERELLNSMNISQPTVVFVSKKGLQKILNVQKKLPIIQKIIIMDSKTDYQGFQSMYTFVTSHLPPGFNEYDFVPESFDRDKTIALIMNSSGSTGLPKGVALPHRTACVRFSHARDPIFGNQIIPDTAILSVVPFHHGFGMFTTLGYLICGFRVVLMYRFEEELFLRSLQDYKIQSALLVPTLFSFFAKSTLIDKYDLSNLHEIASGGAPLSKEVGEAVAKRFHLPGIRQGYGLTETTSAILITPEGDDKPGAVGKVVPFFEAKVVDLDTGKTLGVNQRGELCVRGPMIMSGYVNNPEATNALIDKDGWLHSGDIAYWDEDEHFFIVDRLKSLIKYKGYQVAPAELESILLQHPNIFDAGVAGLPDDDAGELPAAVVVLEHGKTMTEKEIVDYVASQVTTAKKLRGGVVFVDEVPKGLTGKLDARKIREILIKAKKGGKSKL
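Biochemical qHTS of compounds, final roughly 60 µM downward over six points, against 10 nM purified firefly luciferase using Km concentrations of substrates (10 uM D-luciferin, 10 uM ATP) in Tris acetate pH 7.5 buffer; luminescence output.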
ELG1 genotox: qHTS screen for small molecules that induce genotoxicity in human embryonic kidney (HEK293T) cells expressing luciferase-tagged ELG1; HEK293T ELG1-luciferase reporter, luminescence, 16 h; 330,000 compounds, 1.3% hits; Potency, µM (top dose mostly 46 µM), inactives show at the top dose activity change, positive = activation, usual class: activators; note: % of control where 0% means no effect; nearly all actives have a fitted effect of over 60% in size
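Step 1: seed 2,000 HEK293T ELG1-luciferase cells per well. Step 2: add compound or DMSO, incubate 16 hr at 37 °C. Step 3: ONE-Glo, 30 min at room temperature, read luminescence.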
NPC1 prom act: qHTS Assay for NPC1 Promoter Activators. Huh7 NPC1 promoter luciferase reporter, 24 h. Potency, µM (doses to about 9.22 µM), inactives show top-dose activation, most hits filed as activators. 320,000 compounds, 2.4% hits. AID 485313, 2010; note: % of control where 0% means no effect; nearly all actives have a fitted effect of over 60% in size
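Huh7 cells stably carrying NPC1 promoter–luciferase, plated in Opti-MEM with 10% FBS for 2 h, were exposed to compound in DMSO for 24 h at 37 °C; luciferase reagent was added for 10 min and luminescence read.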
An asterisk follows results filed as active; ? = inconclusive; nt = no result shown; [ ] = remark or other dose. Rows were chosen to be rich in hits. Some 7.5% of all compounds tested hit in one or more screens of this group. Calls come from the whole dose curve; as a rule, active = well fitted curve in the direction sought with a large enough effect; inconclusive = small, poorly fitted or top-dose-only effect, or another doubt; inactive = no such curve, though single readings can be large; an effect the other way counts as inactive or inconclusive. Potency is the fitted concentration of half-maximal effect.

SMILES | SMN2 splice enh | Rab9 prom act | FLuc modulator | ELG1 genotox | NPC1 prom act
O=C(NCc1ccccn1)c1n[nH]c2ccccc12 | 6% | 19% | ? | 10% | 29%
Cn1c(Cl)c(C(=O)Nc2ccccc2)c2ccccc21 | -4% | 2% | 15µM* | 3% | ?
CCOC(=O)C1(C)C=C(Nc2ccc(NC(C)=O)cc2)C(=O)N1c1ccc(NC(C)=O)cc1 (stereo not given) | nt | -5% | 0% | 1% | 0%
O=C1c2ccccc2-c2ccc(C(=O)N3CCCCC3)cc21 | 12% | ? | 27µM* | ? | ?
COCC(C)n1c(C)cc(C(=O)COC(=O)c2ccc3c(c2)NC(=O)CS3)c1C (stereo not given) | -25% | -1% | ? | -4% | 1%
N#C/C(=C\c1ccc(C#N)cc1)C(=O)c1ccccc1 | nt | -2% | ? | 6% | 5%
COc1ccccc1OCCSc1nnnn1-c1ccc(C)cc1 | ? | -5% | 17µM* | ? | 15%
O=C(COc1ccccc1Cl)Nc1cccc(S(=O)(=O)NC2=NCCCCC2)c1 | nt | -2% | 19µM* | -4% | -2%
CCOC(=O)c1c[nH]n(-c2ccc(C)cc2)c1=O | 9% | 29% | ? | 11% | 14%
COc1ccccc1N1CCN(CC(O)c2c(C)[nH]c3ccccc23)CC1 (stereo not given) | nt | -5% | -1% | -2% | -5%
COc1ccccc1NC(=O)c1ccccc1Nc1ccccc1 | nt | 2% | -8% | -2% | -1%
COc1cccc(N2CCN(CC(=O)Nc3ccccc3C(=O)NCCc3ccccc3)CC2)c1 | nt | 3.5µM* | nt | 0% | 3.2µM*
COc1ccc(C(=O)COc2ccccc2C(N)=O)cc1 | -1% | 19% | -19% | -6% | 12%
CS(=O)(=O)N(Cc1ccc(C(=O)NCCSc2ccccn2)cc1)c1ccccc1 | -30% | -5% | -5% | -3% | 1%
Cc1ccc2oc(C(=O)N3CCC(C(N)=O)(N4CCCCC4)CC3)c(C)c2c1 | nt | 0% | -1% | -2% | -1%
C(=C\c1ccccc1)/C=N/Nc1nncc(-c2ccccc2)n1 | -11% | -5% | 3% | 0% | -2%
COc1ccc2cc3cc(C(=O)NCCN4CCc5ccccc5C4)sc3nc2c1 | -2% | 20% | ? | -7% | 12%
COc1cccc(NC(=O)C(C)(C)C)c1 | nt | 0% | 5% | 4% | -3%
O=C(Nc1ccc(Br)cn1)c1ccc(Br)s1 | nt | 0.79µM* | 4.3µM* | ? | ?
O=C(Nc1nc2cc3c(cc2s1)OCO3)C1=COCCO1 | 0.5µM* | 0.25µM* | 0.19µM* | 0.41µM* | 0.63µM*
Cc1cc(C(=O)CN2C(=O)NC3(CCCCC3)C2=O)c(C)n1Cc1ccco1 | 11µM* | 1.4µM* | 7.6µM* | 6.5µM* | 2.2µM*
Cc1cc(C(=O)NCc2ccco2)c2ccccc2n1 | 27% | -6% | -1% | -3% | -5%
O=C(CSc1nc2c(cnn2-c2ccccc2)c(=O)[nH]1)N1CCOCC1 | -12% | -2% | 0% | 1% | 0%
O=C(NCc1ccco1)c1cccc(C(F)(F)F)c1 | -3% | -6% | 1% | 1% | 0%
O=C(Nc1cccc(O)c1)c1cccc(NC(=O)c2cccs2)c1 | nt | 0% | 13µM* | -12% | 15%
SMILES | SMN2 splice enh | Rab9 prom act | FLuc modulator | ELG1 genotox | NPC1 prom act
CC(NC(=O)COc1ccccc1)C(=O)OCC(=O)c1cc2ccccc2o1 (stereo not given) | -5% | 8% | ? | -2% | -1%
O=C(NC1CCCCCC1)C(=S)NCc1ccccc1 | 25% | ? | 21µM* | 14% | 14%
Cc1sc(NC(=O)/C=C/c2ccc(C(C)C)cc2)c(C#N)c1C | -5% | 2% | -5% | 5% | -4%
Cc1ccccc1Nc1nnc(SCC(=O)c2ccc(O)cc2O)s1 | nt | 5% | -1% | 0% | 0%
O=C(N/N=C/C(Cl)=C\c1ccccc1)c1cnccn1 | 13% | 22% | 11µM* | ? | 21%
Brc1ccc(-c2nc(-c3ccncc3)no2)cc1 | nt | 3.2µM* | 2.4µM* | ? | 2.2µM*
CCSc1ncc(/C=N/Nc2ccccc2)n1C | 14µM* | ? | 19µM* | 18% | ?
CC1CN(C(=O)c2scc3c2OCCO3)CC(C)O1 (stereo not given) | -1% | -4%[1.84 µM] | 1% | 2% | -4%
CC(C)OC(=O)c1cccc(C(=O)Oc2ccc(Br)cc2)n1 | 1% | -5% | 9.5µM* | 0% | -4%
CCOC(=O)CSC(=S)NC(=O)c1ccc(OC)cc1 | -1% | 2% | ? | -2% | 0%
COc1ccccc1OCc1nnc(SCC(=O)N2CCCCC2)o1 | nt | 0% | 5% | -2% | 3%
COc1ccccc1N(CC(O)CN1CCCCC1)S(=O)(=O)c1ccc(C)cc1 (stereo not given) | nt | 1% | -1% | -1% | 1%
CCC(=O)N1CCN(c2nc(-c3ccc(Cl)cc3)cs2)CC1 | -42% | 1% | 27µM* | 4% | 2%
Cn1ccc2cc3c(cc21)CCN3C(=O)Nc1cccnc1 | ? | 3.2µM* | 6µM* | ? | 3.7µM*
O=C(COC(=O)c1ccco1)NCCNC(=O)COC(=O)c1ccco1 | nt | 7% | 4% | 1% | -3%
NC(=O)c1ccc(NC(=O)COC(=O)CNC(=O)c2sc3ccccc3c2Cl)cc1 | nt | -9% | 6.7µM* | 1% | -2%
C/C(=N/N=C/c1ccccc1O)c1ccccc1O | nt | ? | 1.1µM* | 6.5µM* | 25%
CCS(=O)(=O)c1ncc(Cl)c(C(=O)Nc2c(C(=O)c3ccc(C)cc3)oc3ccccc23)n1 | -4% | nt | -4% | nt | nt
O=C(COC(=O)c1ccco1)c1ccc2ccccc2c1 | -15% | 9% | 2.4µM* | 10% | -2%
CC(C)CSc1nnc2c(n1)[nH]c1ccccc12 | 2.2µM* | 0.71µM* | 0.67µM* | 0.65µM* | 3.5µM*
CCN(CC)CCNC1=CC(=O)OC12CCCCC2 | ? | -6% | 3% | 0% | -2%
COC(=O)c1ccc(OCC(=O)c2ccc(C)c(C)c2)cc1 | 19% | 22% | ? | 3% | 26%
Cn1c(CCC(N)=O)nnc1SCC(=O)Nc1ccccc1C(=O)NC1CC1 | nt | -4% | 1% | 5% | -1%
O=C(NCCc1ccc(Cl)cc1)c1cnccn1 | nt | 25% | -18% | 16% | 16%
COc1ccc(C2CC(=O)C(C=NCCCN3CCOCC3)=C(O)C2)cc1 (stereo not given) | -17% | 2% | 1% | -1% | -1%
CC1CCC(NC(=O)CN2C(=O)NC(C)(C)C2=O)CC1 (stereo not given) | nt | -8% | -1% | 0.12µM* | 1%
Cc1cc(C)c2c(=O)cc(C(=O)Nc3ccccc3Cl)oc2c1 | 14% | nt | -1% | nt | nt
